# Records with an inconclusive call do not appear. Unmarked numbers belong to inactive results. Activity calls are given as the source filed them. The call rests on the fitted dose curve; in most records, active means well fitted curve in the direction sought with a large enough effect in the repeat runs; inconclusive means weak or mixed curves; inactive means no such curve, though single readings can be large; an effect the other way counts as inactive or inconclusive.
# Test: qHTS assay to identify small molecule antagonists of the thyroid receptor (TR) signaling pathway - cell viability counter screen (AID 743064); further: nearly all actives have a fitted effect of over 50% in size
# Conditions: GH3.TRE-Luc viability, CellTiter-Fluor, 24 h; series mostly up to 70.3 µM; activity change, negative = cytotoxic: at the top concentration
# In short: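 Viability of T3-stimulated (1 nM final) GH3.TRE-Luc cells is measured by CellTiter-Fluor fluorescence after 23.5 h compound exposure at 37 °C plus 30 min reagent incubation.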
# On the % scale 0 is the no-effect control and ±100 the full control effect.
row,Structure (SMILES),"activity change, negative = cytotoxic"
1,Cc1c(O)cc2c(c1C)O[C@](C)(CCC[C@H](C)CCC[C@H](C)CCCC(C)C)CC2,-15.6%
2,CCCCCCCCCCCCCCCC(=O)OC[C@@H](COP(=O)([O-])OCC[N+](C)(C)C)OC(=O)CCCCCCCCCCCCCCC,9.76%
3,CCCCCCCCCCCCCCCCCCOP(=O)([O-])OC1CC[N+](C)(C)CC1,8.76% [at 32.5 µM]
4,C=C1CC2C3CCC4=CC(=O)C=C[C@]4(C)[C@@]3(F)[C@@H](O)C[C@]2(C)[C@@]1(O)C(=O)COC(C)=O (stereo partly drawn),21.1%
5,CO[C@H]1[C@@H](O)[C@H](N)[C@@H](O[C@H]2O[C@H]([C@H](C)N)CC[C@H]2N)[C@H](O)[C@@H]1N(C)C(=O)CN,11.8%

# Test: qHTS assay to identify small molecule antagonists of the thyroid receptor (TR) signaling pathway (AID 743065); further: nearly all actives have a fitted effect of over 55% in size; further: potency means the concentration at half of the fitted maximal effect
# Conditions: GH3.TRE-Luc, T3-stimulated luciferase inhibition, 23.5 h; series mostly up to 70.3 µM; activity, negative = inhibition: at the top concentration
# In short: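 GH3.TRE-Luc rat pituitary cells carrying two TR response elements driving luciferase were plated for 4 h, given compound plus 1 nM T3 (final), and incubated 23.5 h at 37 C. ONE-Glo luminescence measured reporter inhibition; CellTiter-Fluor fluorescence tracked cytotoxicity.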
Structure (SMILES),"activity, negative = inhibition",Potency
C=C1c2c(Cl)ccc(O)c2C(O)=C2C(=O)[C@]3(O)C(O)=C(C(N)=O)C(=O)[C@@H](N(C)C)[C@@H]3[C@@H](O)[C@H]12,0.0124% [at 32.5 µM],
O=P(O)(O)C(O)(Cc1cnc2ccccn12)P(=O)(O)O,7.34%,
CCCCCCCCCCCCCCCCCC(=O)OCCO,4.65%,
COc1cc(S(C)=O)ccc1-c1nc2ncccc2[nH]1 (stereo not drawn),0.556%,
c1ccc2c(CCC3CCNCC3)c[nH]c2c1,,21.1 µM (active)
CN[C@@H]1[C@@H](O)[C@@H](O[C@@H]2[C@@H](O)[C@H](OC3OC(CN)=CCC3N)[C@@H](N)C[C@H]2N)OC[C@]1(C)O (stereo partly drawn),13.1% [at 32.5 µM],
Cc1cc(Nc2ccccc2C(=O)O)ccc1Cl,,26.6 µM (active)
NCCCC[C@H](NC(=O)[C@@H]1CCCN1C(=O)[C@@H]1CSSC[C@H](N)C(=O)N[C@@H](Cc2ccccc2)C(=O)N[C@@H](Cc2ccccc2)C(=O)N[C@@H](CCC(N)=O)C(=O)N[C@@H](CC(N)=O)C(=O)N1)C(=O)NCC(N)=O,-3.31%,

# — PubChem BioAssay (Tox21)
